# Data from PubChem BioAssay.
# Values joined by “and” are separate entries in the source; they are usually repeats but may differ in a detail not shown here. Equal values may be shown once. Results filed as inconclusive are left out. Active and inactive are the calls of the source. Cut-off read from the data, not from the text of the source, unless noted: active = inhibition above about 80%; inactive = the rest.
# Legend:
# [1] = viability loss in pontine glioma line – cell-based, SU-DIPG-IV, MIPE4.0, CellTiter-Glo, qHTS, dose response (AID 1347063; cut-off not given, nearly all actives have AC50 up to about 30 µM;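 note: compound exposure lasted 48 hours before the viability readout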); settings: CellTiter-Glo ATP luminescence
# [2] = viability loss in pontine glioma line – cell-based, SU-DIPG-XIII, MIPE5.0, CellTiter-Glo, qHTS, dose response (AID 1347064; cut-off not given, nearly all actives have AC50 up to about 23 µM;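 for AC50: cells exposed to compound for 48 hours before the viability read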); settings: CellTiter-Glo ATP luminescence
# [3] = viability loss in pontine glioma line – cell-based, SU-DIPG-XXV, MIPE5.0, CellTiter-Glo, qHTS, dose response (AID 1347065; cut-off not given, nearly all actives have AC50 up to about 26 µM;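 note: cells exposed to compound for 48 hours before ATP readout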); settings: CellTiter-Glo ATP luminescence
# [4] = growth inhibition of DIPG cells – cell-based, MIPE4.0 library, CellTiter-Glo luminescence, qHTS (AID 1347066; cut-off not given, nearly all actives have AC50 up to about 30 µM;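 note: cells exposed to compound for 48 hours before readout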); settings: SU-DIPG-VI viability, CellTiter-Glo ATP luminescence
# [5] = JHH-DIPG-1 glioma cell viability, MIPE5.0 library, CellTiter-Glo luminescence, qHTS (AID 1347067; cut-off not given, nearly all actives have AC50 up to about 26 µM;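 note: cells exposed to compound for 48 hours before readout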); settings: JHH-DIPG-1 glioma viability, CellTiter-Glo ATP luminescence
# [6] = compounds altering circadian rhythm period length – cell-based, LOPAC library, luminescence reporter (AID 2774; call rule not given here;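 note: values are relative to mean of DMSO wells on each plate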); settings: circadian reporter cells, at 7 µM, actives lie on both sides
# [7] = compounds altering viability of human ES cells (AID 493140; call rule not given here;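 note: cells exposed to compounds for four days before counting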); settings: human embryonic stem cell survival screen; stronger effect = higher value
# [8] = test system: Hepatitis C virus NS3 helicase; experiment: blockers of NS3h binding to ssDNA – biochemical, fluorescence polarization, LOPAC1280 library, primary screen (AID 687035; in the data active = inhibition above about 37%); settings: Purified HCV NS3 helicase, Cy5-dT15 ssDNA binding fluorescence polarization; stronger effect = higher value; concentration not given here
# [9] = compounds altering Cy5-DNA-NS3h complex signal – biochemical, LOPAC1280, artefact control for HCV NS3 helicase inhibitor project (AID 687037; call rule not given here); settings: Cy5-DNA-NS3h complex fluorescence interference counterscreen
# [10] = compounds altering HSF1 focus formation in cells – imaging, Selleck Cancer Library (AID 1347162; in the data active = plate-normalised HSF1 focus index below about 0.46); settings: human cells, HSF1 nuclear foci imaging, at 10 µM; SSMD: measured here: HSF1 foci SSMD mean; cell count: measured here: cell number; plate-normalised HSF1 focus index: stronger effect = lower value
# [11] = blockers of cellular phospholipid synthesis – cell-based, LOPAC library, screen 4, primary screen (AID 1347384; call rule not given here); settings: animal cells, phospholipid biosynthesis inhibition screen; at 10 µM
# [12] = growth inhibition, single agent or in combination, cell-based, chromothripsis tumors, cisplatin or BGB combos (AID 1671449); settings: LFS_MB_P medulloblastoma cells;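 note: cells exposed for 96 hours; 0% = vehicle DMSO and 100% = killing by high DMSO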
# [13] = growth inhibition, single agent and combos, cell-based, chromothripsis tumors, cisplatin or BGB combos (AID 1671450); settings: HDN33 neuroblastoma cells, stronger effect = higher value;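 note: cells exposed to compound for four days; 0% = vehicle DMSO and 100% = cell killing by high DMSO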
# [14] = growth inhibition, single agents and combos, ICB984, cell-based, cisplatin or BGB combos, synergistic combos for chromothripsis tumors (AID 1671451; call rule not given here;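 note: cells exposed for 96 hours before readout; 0% = vehicle DMSO and 100% = killing by high DMSO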); settings: ICB984 medulloblastoma cells, drug combinations, stronger effect = higher value
# [15] = growth inhibition, single agents and combos, HTB85, cell-based, BGB or cisplatin IC20 combos, synergistic combos for chromothripsis tumors (AID 1671453); settings: HTB85 osteosarcoma cells, drug combinations, stronger effect = higher value;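 note: cells exposed for 96 hours before readout; 0% = vehicle DMSO and 100% = high DMSO killing control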
# [16] = growth inhibition, MDA-MB-436, cell-based, BGB or cisplatin combos, synergistic combos for chromothripsis tumors (AID 1671458; call rule not given here;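 note: cells exposed for 96 hours; 0% = vehicle DMSO and 100% = killing by high DMSO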); settings: MDA-MB-436 breast carcinoma growth inhibition, drug combinations, stronger effect = higher value
# [17] = BT084 cell growth, single and combined drugs, ICGC_MB145, cisplatin and BGB IC40 combos (AID 1671461); settings: BT084 medulloblastoma cells, drug combinations, stronger effect = higher value;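 note: cells exposed to drugs for 96 hours; 0% = vehicle DMSO and 100% = high DMSO full killing control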
# [18] = RCMB18 cell growth, single agent and combined, cisplatin and BGB IC40 combos (AID 1671462); settings: RCMB18 medulloblastoma cells, stronger effect = higher value;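 note: cells exposed to compound for four days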
# [19] = CRL1545 cell growth, single agent and combined, cisplatin and BGB IC20 combos (AID 1671464); settings: CRL1545 osteosarcoma cells, stronger effect = higher value;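 note: cells exposed to compound for 96 hours before readout; 0% = vehicle DMSO and 100% = high DMSO killing control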
# [20] = measured here: with BGB IC20 combination, at 0.5 µM
# [21] = measured here: with cisplatin IC20 combination, at 0.5 µM
smiles,measurement,setting,value
CCOCC(O)COc1ccc(NC(=O)CC[S+](C)C)cc1 (stereo not drawn),outcome,[1],inactive
same,outcome,[2],inactive
same,outcome,[3],inactive
same,outcome,[4],inactive
same,outcome,[5],inactive
CC1=C(/C=C/C(C)=C/C=C/C(C)=C/C(=O)Nc2ccc(O)cc2)C(C)(C)CCC1,period change,[6],-0.145 h (inactive)
same,survival,[7],116 (inactive)
same,inhibition,[8],-3% (inactive)
same,fluorescence ratio (interference),[9],1 (inactive)
same,AC50,[1],4.81 µM (active)
same,AC50,[2],16.6 µM (active)
same,AC50,[3],14.8 µM (active)
same,AC50,[4],9.59 µM (active)
same,AC50,[5],20.9 µM (active)
same,SSMD,[10],-4.16
same,cell count,[10],7280
same,plate-normalised HSF1 focus index,[10],0.851 (inactive)
same,outcome,[11],active
Nc1nc(Cl)nc2c1ncn2[C@@H]1O[C@H](CO)[C@@H](O)[C@@H]1F,AC50,[1],0.0332 µM (active)
same,SSMD,[10],-4.45
same,cell count,[10],7490
same,plate-normalised HSF1 focus index,[10],0.84 (inactive)
same,inhibition,"[12]; at 0.5 µM, stronger effect = higher value",-3.9% (inactive) and -14.3% (inactive)
same,inhibition,"[12]; measured here: combination with BGB IC20, at 0.005 µM",-8.83% and 6.96%
same,inhibition,"[12]; measured here: combination with BGB IC40, at 0.005 µM",-20.3% and 1.78%
same,inhibition,"[12]; measured here: combination with BGB IC40, at 0.05 µM",-15.7% and -36.2%
same,inhibition,"[12]; measured here: combination with cisplatin, at 0.5 µM, stronger effect = higher value",-5.98% and 57.4%
same,inhibition,"[12]; measured here: combination with cisplatin, at 5 µM, stronger effect = higher value",71.4% and 96.1%
same,inhibition,"[13]; BGB combo, at 5 µM",93.3% and 87.1%
same,inhibition,[13]; at 0.5 µM,73.2% (inactive) and 66.1% (inactive)
same,inhibition,"[13]; cisplatin combo, at 5 µM",95.5% and 89.7%
same,inhibition,[13]; [20],77.5% and 72.5%
same,inhibition,[13]; [21],73.9% and 60.5%
same,inhibition,"[13]; single agent, at 5 µM",90.8% and 89.8%
same,inhibition,"[14]; BGB IC20 combo, at 0.005 µM",-17.9% and 1.1%
same,inhibition,"[14]; BGB IC40 combo, at 0.005 µM",-37% and -3.72%
same,inhibition,"[14]; BGB IC40 combo, at 0.05 µM",35.1% and 25%
same,inhibition,[14]; at 0.5 µM,-24.6% (inactive) and -23.6% (inactive)
same,inhibition,"[14]; cisplatin combo, at 0.05 µM",35.1% and 22.3%
same,inhibition,"[14]; cisplatin combo, at 0.5 µM",-35.6% and 1.18%
same,inhibition,"[14]; cisplatin combo, at 5 µM",0.299% and -46.4%
same,inhibition,"[14]; measured here: 5 uM single agent, at 5 µM",-18.8% and -11.5%
same,inhibition,[15]; at 0.5 µM,75.4% (inactive) and 77.9% (inactive)
same,inhibition,"[15]; measured here: with BGB IC20, at 0.5 µM",66.7% and 73.9%
same,inhibition,"[15]; measured here: with BGB IC20, at 5 µM",95.1% and 90.7%
same,inhibition,"[15]; measured here: with cisplatin IC20, at 0.5 µM",78% and 76.7%
same,inhibition,"[15]; measured here: with cisplatin IC20, at 5 µM",97.1% and 95.9%
same,inhibition,"[15]; single agent, at 5 µM",96.4%
same,inhibition,[16]; at 0.5 µM,45.3% (inactive) and 53.2% (inactive)
same,inhibition,"[16]; measured here: BGB combination, at 0.5 µM",39.5% and 52%
same,inhibition,"[16]; measured here: BGB combination, at 5 µM",65.6% and 67.5%
same,inhibition,"[16]; measured here: cisplatin combination, at 0.5 µM",40.6% and 46.8%
same,inhibition,"[16]; measured here: cisplatin combination, at 5 µM",87% and 90.6%
same,inhibition,[17]; at 0.5 µM,25.8% (inactive) and 24.8% (inactive)
same,inhibition,"[17]; cisplatin combination, at 0.5 µM",61.9% and 62.5%
same,inhibition,"[17]; cisplatin combination, at 5 µM",70.1% and 80%
same,inhibition,"[17]; measured here: BGB IC40 combination 0.05 uM, at 0.05 µM",-13.2% and 17.9%
same,inhibition,"[17]; single agent, at 5 µM",-3.16% and -6.18%
same,inhibition,[18]; at 0.5 µM,16.9% (inactive) and 18.5% (inactive)
same,inhibition,"[18]; cisplatin combo, at 5 µM",84.3% and 94.2%
same,inhibition,"[18]; measured here: BGB IC40 combination, at 0.05 µM",-16.1% and -7.68%
same,inhibition,"[18]; measured here: combination with cisplatin, at 0.5 µM",83.1% and 66%
same,inhibition,"[18]; single agent, at 5 µM",9.06% and 45.4%
same,inhibition,[19]; at 0.5 µM,7.42% (inactive) and 10.4% (inactive)
same,inhibition,[19]; [20],24% and 34.6%
same,inhibition,[19]; [21],-0.869% and -3.42%
same,inhibition,"[19]; single agent, at 0.05 µM",30.6% and -23.9%
same,inhibition,"[19]; single agent, at 5 µM",97.1% and 92.1%
